From PubChem BioAssay (NCATS)
Where “and” joins values, the source holds several entries; their conditions need not be identical. Equal values may be shown once. Results filed as inconclusive are left out. Where a call stands in place of a potency, no number is given. Calls of active or inactive are those of the source. The call rests on the fitted dose curve; in most records, active means well fitted cell-killing curve with a large enough effect; inconclusive means small, poorly fitted or top-dose-only effect; inactive means flat fitted curve, though single readings scatter.

experiment: Cell Viability - LYMP2-010 (AID 981); settings: LYMP2-010 lymphoblastoid cell viability, qHTS; series mostly up to 92.2 µM;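 further: cells exposed to compound for 24 hours at 37 °C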
Procedure, shortened: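 Human lymphoblastoid LYMP2-010 cells (2500/well) treated 24 h at 37 C in complete medium; viability read as intracellular ATP by CellTiter-Glo luminescence. AC50 from Hill fits of concentration-response data; tetraoctylammonium bromide positive control.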
Further: nearly all actives have a fitted effect of over 55% in size.
Potency means the concentration at half of the fitted maximal effect.

SMILES	Potency
S=C=S	inactive
CCCCCCCCOC(=O)c1ccccc1C(=O)OCCCCCCCC	inactive
C=CCN=C=S	inactive
NNC(N)=O	inactive
O=C(O)C(Cl)(Cl)Cl	inactive
[O]=[Cd]	inactive
O=C1CCO1	inactive
COc1ccc2c(c1OC)C(=O)OC2C1c2cc3c(cc2CCN1C)OCO3 (stereo not given)	inactive
Clc1ccccc1Cl	inactive
[Cl-].[Cl-].[Hg+2]	0.316 µM (active)
C[C@H]1CC[C@@H]2[C@@H](C)[C@H]3[C@H](C[C@H]4[C@@H]5CC=C6CC(O[C@@H]7O[C@H](CO)[C@H](O)[C@H](O[C@@H]8O[C@H](CO)[C@@H](O)[C@H](O)[C@H]8O)[C@H]7O[C@H]7O[C@@H](C)[C@H](O)[C@@H](O)[C@H]7O)CC[C@]6(C)[C@H]5CC[C@]34C)N2C1 (stereo not given in full)	39.8 µM (active)
COC1=CC(=O)O[C@@H](/C=C/c2ccccc2)C1	inactive
CC(C)Nc1ccc(Nc2ccccc2)cc1	25.1 µM (active)
C[C@]12CCC(=O)C[C@@H]1CC[C@@H]1[C@@H]2CC[C@]2(C)[C@@H](O)CC[C@@H]12	inactive
ClC(Cl)(Cl)Cl	inactive
O=Cc1ccco1	inactive
ClCC1CO1 (stereo not given)	inactive
ClC=C(Cl)Cl	inactive
CC(C)CCON=O	inactive
Oc1cc(Cl)c(Cl)cc1Cl	inactive
O=C1C=CC(=O)C=C1	39.8 µM (active)
CCCCCl	inactive
C[C@H]1CCC[C@H](O)CCCCCc2cc(O)cc(O)c2C(=O)O1	inactive
CC(C)(C)c1cc(O)ccc1O	50.1 µM (active)
O=C1C2CC=CCC2C(=O)N1SC(Cl)(Cl)Cl (stereo not given)	2.51 µM (active) and 3.16 µM (active)
O=C/C=C/c1ccccc1	inactive
O=[N+]([O-])c1ccccc1	inactive
CCOC(=O)c1ccccc1C(=O)OCC	inactive
[O]=[Cr](=[O])([OH])[O][Cr](=[O])(=[O])[OH]	10 µM (active) and 7.94 µM (active)
O=CC=O	inactive

experiment: Cell Viability - LYMP2-012 (AID 982); settings: LYMP2-012 lymphoblastoid cell viability qHTS; series mostly up to 92.2 µM;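 further: cellular ATP by luciferase luminescence where a drop means cytotoxicity; cells exposed to compound for one day before reading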

SMILES	Potency
S=C=S	inactive
CCCCCCCCOC(=O)c1ccccc1C(=O)OCCCCCCCC	inactive
C=CCN=C=S	inactive
NNC(N)=O	inactive
O=C(O)C(Cl)(Cl)Cl	inactive
[O]=[Cd]	inactive
O=C1CCO1	inactive
COc1ccc2c(c1OC)C(=O)OC2C1c2cc3c(cc2CCN1C)OCO3 (stereo not given)	inactive
Clc1ccccc1Cl	inactive
C[C@H]1CC[C@@H]2[C@@H](C)[C@H]3[C@H](C[C@H]4[C@@H]5CC=C6CC(O[C@@H]7O[C@H](CO)[C@H](O)[C@H](O[C@@H]8O[C@H](CO)[C@@H](O)[C@H](O)[C@H]8O)[C@H]7O[C@H]7O[C@@H](C)[C@H](O)[C@@H](O)[C@H]7O)CC[C@]6(C)[C@H]5CC[C@]34C)N2C1 (stereo not given in full)	31.6 µM (active)
COC1=CC(=O)O[C@@H](/C=C/c2ccccc2)C1	inactive
CC(C)Nc1ccc(Nc2ccccc2)cc1	25.1 µM (active)
C[C@]12CCC(=O)C[C@@H]1CC[C@@H]1[C@@H]2CC[C@]2(C)[C@@H](O)CC[C@@H]12	inactive
ClC(Cl)(Cl)Cl	inactive
O=Cc1ccco1	inactive
ClCC1CO1 (stereo not given)	inactive
ClC=C(Cl)Cl	inactive
CC(C)CCON=O	inactive
Oc1cc(Cl)c(Cl)cc1Cl	inactive
O=C1C=CC(=O)C=C1	39.8 µM (active)
CCCCCl	inactive
C[C@H]1CCC[C@H](O)CCCCCc2cc(O)cc(O)c2C(=O)O1	inactive
CC(C)(C)c1cc(O)ccc1O	50.1 µM (active)
O=[N+]([O-])c1ccc(F)c([N+](=O)[O-])c1	inactive
O=C1C2CC=CCC2C(=O)N1SC(Cl)(Cl)Cl (stereo not given)	2.51 µM (active) and 5.01 µM (active)
O=C/C=C/c1ccccc1	inactive
O=[N+]([O-])c1ccccc1	inactive
CCOC(=O)c1ccccc1C(=O)OCC	inactive
[O]=[Cr](=[O])([OH])[O][Cr](=[O])(=[O])[OH]	12.6 µM (active) and 15.8 µM (active) and 7.94 µM (active)
O=CC=O	inactive
